# Test results as given in PubChem BioAssay.
# Entries with a potency or affinity are not part of this list. Records with an inconclusive call do not appear. Calls of active or inactive are those of the source. How the calls were made is not given here.
# Assay: OVCAR-3 cell viability loss – plate reader, dry powder samples, PAX8 inhibitor project, dose response (AID 743044)
# Conditions: NIH:OVCAR-3 ovarian cancer cell viability; max activity: at 35 µM, hits give low values unless noted; series mostly up to 50 µM
row,Compound,max activity
1,COc1cccc(-c2ccc3c(c2)[C@@H]2[C@@H](CCN2S(=O)(=O)c2ccccc2C)[C@H](CO)N3C)c1,"-25.8% [at 30 µM, hits give low values] (inactive)"
2,COc1ccc(S(=O)(=O)Nc2ccc3c(c2)C(=O)N([C@H](C)CO)C[C@H](C)[C@H](CN(C)S(=O)(=O)c2ccc(F)cc2)OCCCC[C@H](C)O3)cc1,-7.5% (inactive)
3,C[C@H]1CN([C@@H](C)CO)S(=O)(=O)c2ccc(C#Cc3ccccc3F)cc2O[C@H]1CN(C)C(=O)c1ccc2c(c1)OCO2,-13% (inactive)
4,O=C(C1CCC1)N1CCCCN2[C@H](CO)[C@H](c3ccc(-c4cccc(F)c4)cc3)[C@H]2C1,"7.58% [at 0.26 µM, hits give low values] (inactive)"
5,C[C@H]1CCCCO[C@@H](CN(C)Cc2ccncc2)[C@@H](C)CN([C@@H](C)CO)C(=O)c2cc(NC(=O)Nc3ccc(C(F)(F)F)cc3)ccc2O1,"-18.9% [at 16 µM, hits give low values] (inactive)"
6,COc1ccc(NC(=O)Nc2ccc3c(c2)C(=O)N([C@@H](C)CO)C[C@@H](C)[C@@H](CN(C)Cc2ccc(C(F)(F)F)cc2)O3)cc1,"-14.9% [at 0.5 µM, hits give low values] (inactive)"
7,O=S(=O)(c1ccccc1F)N1CC[C@@H]2[C@H](CO)Nc3ccc(C4=CCCCC4)cc3[C@@H]21,8.04% (inactive)
8,C[C@@H]1CCCCO[C@@H](CN(C)Cc2ccc(C(F)(F)F)cc2)[C@H](C)CN([C@@H](C)CO)C(=O)c2cc(NS(=O)(=O)c3ccc(Cl)cc3)ccc2O1,"-25.4% [at 8 µM, hits give low values] (inactive)"
